# Tested on: FLX1 + dox-induced PRKAR1A G325D
# Assay: difference in log2 fold change of viability vs plate median (dox-induced PRKAR1A G325D minus uninduced); higher = compound less effective when PKA is inhibited
# Details: concentration: not stated (2 or 5 uM); 5 days
# Method: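 For each plate a log2 fold change vs the plate median was derived, and the values without dox were subtracted from those with dox, averaged over three biological replicates.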
row,Structure (SMILES),difference in log2 fold change of viability
1,Cc1cc(Nc2cc(N3CCN(C)CC3)nc(/C=C/c3ccccc3)n2)n[nH]1,-0.0361
2,"Cc1[nH]c(/C=C2\C(=O)Nc3ccccc32)c(C)c1CCC(=O)O [Orantinib (TSU-68, SU6668)]",0.216
3,C=CC(=O)Nc1cccc(Nc2nc(Nc3ccc(OCCOC)cc3)ncc2F)c1,-0.726
4,Cc1cn(-c2cc(NC(=O)c3ccc(C)c(Nc4nccc(-c5cccnc5)n4)c3)cc(C(F)(F)F)c2)cn1 [Nilotinib (AMN-107)],0.157
5,CC1(COc2ccc3c(c2)ncn3-c2ccc3cccc(N4CCC(N)CC4)c3n2)COC1,-0.0241
6,O=C1c2ccc(Nc3ccc(F)cc3F)cc2CCc2ccc(OC[C@H](O)CO)cc21 [Skepinone-L],0.71
7,COc1ccc(CNC(=O)Nc2ncc([N+](=O)[O-])s2)cc1,0.288
8,CO[C@H]1C[C@@H]2CC[C@@H](C)[C@@](O)(O2)C(=O)C(=O)N2CCCC[C@H]2C(=O)O[C@H]([C@H](C)C[C@@H]2CC[C@@H](OC(=O)C(C)(CO)CO)[C@H](OC)C2)CC(=O)[C@H](C)/C=C(\C)[C@@H](O)[C@@H](OC)C(=O)[C@H](C)C[C@H](C)/C=C/C=C/C=C/1C,0.457
9,C#Cc1cccc(Nc2ncnc3cc4c(cc23)OCCOCCOCCO4)c1 [Icotinib],-0.163
10,Cc1[nH]c(/C=C2\C(=O)Nc3ccc(S(=O)(=O)N(C)c4cccc(Cl)c4)cc32)c(C)c1C(=O)N1CCN(C)CC1,0.163
11,"C=CC(=O)Nc1cccc(Nc2nc(Nc3ccc(N4CCN(C(C)=O)CC4)cc3OC)ncc2C(F)(F)F)c1 [Rociletinib (CO-1686, AVL-301)]",-0.172
12,C[C@@]1(C(=O)Nc2ccc(F)nc2)CCCN1c1nc(Nc2cc(C3CC3)n[nH]2)c2cccn2n1,-1.23
13,CN1CCC(COc2cnc(-c3cccc(Cn4nc(-c5cccc(C#N)c5)ccc4=O)c3)nc2)CC1,-0.973
14,CCn1c(=O)c(-c2ccc(-c3cncs3)cc2Cl)cc2cnc(Nc3ccc(N4CCN(C)CC4)cc3)nc21,-0.943
15,Cc1cc(O)c2c(c1)C(=O)c1cccc(O)c1C2=O [Chrysophanic Acid],0.0332
16,CN1CCN(CCOc2cc(OC3CCOCC3)c3c(Nc4c(Cl)ccc5c4OCO5)ncnc3c2)CC1 [Saracatinib (AZD0530)],-1.34
17,Cn1cc(/C=C2\C(=O)Nc3cccnc32)c2ccccc21,0.00477
18,COc1cc2ncnc(Nc3ccc(F)c(Cl)c3)c2cc1OCCCN1CCOCC1 [Gefitinib (ZD1839)],-0.198
19,C=CC(=O)Nc1cccc(Oc2nc(Nc3ccc(N4CCN(C)CC4)cc3OC)ncc2Cl)c1,-1.14
20,Cc1cc2c(F)c(Oc3ncnn4cc(OC[C@@H](C)OC(=O)[C@H](C)N)c(C)c34)ccc2[nH]1,0.461

row,Structure (SMILES),difference in log2 fold change of viability
1,CO[C@H]1C[C@@H]2CC[C@@H](C)[C@@](O)(O2)C(=O)C(=O)N2CCCC[C@H]2C(=O)O[C@H]([C@H](C)C[C@@H]2CC[C@H](n3cnnn3)[C@H](OC)C2)CC(=O)[C@H](C)/C=C(\C)[C@@H](O)[C@@H](OC)C(=O)[C@H](C)C[C@H](C)/C=C/C=C/C=C/1C [Zotarolimus(ABT-578)],0.358
2,O=C(NCc1ccccc1)c1csc(Nc2ccncn2)n1 [Thiazovivin],0.59
3,CCN1CCN(Cc2ccc(Nc3ncc(F)c(-c4cc(F)c5nc(C)n(C(C)C)c5c4)n3)nc2)CC1,-0.0976
4,Oc1ccc(-c2nc(-c3ccc(F)cc3)c(-c3ccncc3)[nH]2)cc1,0.0143
5,Cc1ccc(NC(=O)c2ccc(CN3CCN(C)CC3)cc2)cc1Nc1nc(-c2cccnc2)cs1 [Masitinib (AB1010)],0.682
6,O=C(Nc1cccc(Nc2ncc(Br)c(NCCc3cnc[nH]3)n2)c1)N1CCCC1,0.799
7,COc1ccc(-c2ccc3ncc4c(c3c2)n(-c2ccc(N3CCNCC3)c(C(F)(F)F)c2)c(=O)n4C)cn1,0.174
8,Cc1cnc(NC(=O)Nc2cc(Br)c(C)cc2OC[C@@H]2CNCCO2)cn1,1.29
9,Cc1cc(C(=O)NOCCO)c(Nc2ccc(I)cc2F)n(C)c1=O,-0.818
10,Cn1cnc2c(F)c(Nc3ccc(Br)cc3Cl)c(C(=O)NOCCO)cc21 [Selumetinib (AZD6244)],-1.05
11,O=C(Nc1c[nH]nc1-c1nc2ccc(CN3CCOCC3)cc2[nH]1)NC1CC1,0.115
12,COCCOc1ccc2c(c1)ncn2-c1ccc2cccc(N3CCC(N)CC3)c2n1,-0.262
13,O=c1sn(-c2cccc3ccccc23)c(=O)n1Cc1ccccc1 [Tideglusib],1.01
14,O=C(Nc1cc(C(F)(F)F)cc(C(F)(F)F)c1)c1cc(Cl)ccc1O,-0.138
15,CCOc1cc(C(=O)N2CCC(N3CCN(C)CC3)CC2)ccc1Nc1ncc2c(n1)N(C1CCCC1)c1ccccc1C(=O)N2C,0.00328
16,CCCNC(=O)Nc1ccc(Oc2ncnc3cc(OC)c(OC)cc23)cc1Cl,-0.22
17,Cn1sc(=O)n(Cc2ccccc2)c1=O,0.221
18,CNc1nc(-c2ccc3c(N)n[nH]c3c2)cc(N2C[C@@H](C(=O)NC3CCCCC3)CC[C@H]2C)n1,0.221
19,O=c1c(O)c(-c2ccc(O)c(O)c2)oc2cc(O)cc(O)c12 [Quercetin],-0.0725

# Reference: the supplement of paper PMC9925115
